Here are results for 39 compounds from PubChem BioAssay (NCATS).

Molecules are shown by their SMILES. Values joined by “and” are separate entries in the source; they are usually repeats but may differ in a detail not shown here. Equal values may be shown once. Records with an inconclusive call do not appear. Where a call stands in place of a potency, no number is given. Active and inactive are the calls of the source. Unless noted, the call rests on the fitted dose curve; in most records, active means well fitted curve in the direction sought with a large enough effect; inconclusive means small, poorly fitted or top-dose-only effect, or another doubt; inactive means no such curve, though single readings can be large; an effect the other way counts as inactive or inconclusive.

Assay [1] concerns the target Guanine nucleotide-binding protein G(i) subunit alpha-1 (Homo sapiens) (UniProt P63096). The assay is described as follows: qHTS Assay for Inhibitors of RGS12 GoLoco Motif Activity (Green Fluorophore) (AID 879). Further: potency means the concentration at half of the fitted maximal effect. The method, boiled down:
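Fluorescence polarization assay: 50 nM Gαi1 with 10 nM FITC-labeled RGS12 GoLoco peptide in 10 mM Tris pH 7.5, 150 mM NaCl, 0.1 mM GDP, 0.05% NP40, 10 min at room temperature with compound.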

The target of assay [2] is Cytochrome P450 3A4 (Homo sapiens) (UniProt P08684). The assay can be described thus: qHTS Assay for Activators of Cytochrome P450 3A4 (AID 885). Further: nearly all actives have a fitted effect of over 65% in size. The method, boiled down: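 Signal was normalized against complete inhibition by 57 uM ketoconazole. The reaction used 20nM CYP3A4 with 25uM Luciferin-PPXE, 10-min compound preincubation and a 60-min NADPH-supported step at RT.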
Cytochrome P450 3A4 (Homo sapiens), sequence (P08684 whole entry, looked up): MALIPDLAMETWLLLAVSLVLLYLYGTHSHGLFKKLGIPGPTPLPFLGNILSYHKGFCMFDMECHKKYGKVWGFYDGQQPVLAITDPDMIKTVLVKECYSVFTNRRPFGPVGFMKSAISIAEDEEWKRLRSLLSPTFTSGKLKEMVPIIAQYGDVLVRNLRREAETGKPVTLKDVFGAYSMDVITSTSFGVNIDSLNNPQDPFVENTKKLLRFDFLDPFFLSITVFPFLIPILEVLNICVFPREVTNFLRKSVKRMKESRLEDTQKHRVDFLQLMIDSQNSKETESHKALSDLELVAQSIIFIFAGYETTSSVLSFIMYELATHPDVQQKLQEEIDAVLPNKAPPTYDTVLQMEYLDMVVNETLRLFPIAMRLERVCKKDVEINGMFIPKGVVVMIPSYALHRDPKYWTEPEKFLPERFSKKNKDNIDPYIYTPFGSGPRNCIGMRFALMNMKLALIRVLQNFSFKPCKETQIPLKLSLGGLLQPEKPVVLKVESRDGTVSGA

The target is the same in assay [3]. The assay is described as follows: qHTS Assay for Inhibitors and Substrates of Cytochrome P450 3A4 (AID 884). Further: nearly all actives have a fitted effect of over 50% in size. Further: potency means the concentration at half of the fitted maximal effect. The method, boiled down: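 20 nM human CYP3A4 with 25 uM Luciferin-PPXE (at KM) in 200 mM KPO4, preincubated 10 min with compound; NADPH regeneration started a 60 min RT reaction. Luciferin detected by luminescence, normalized to 57 uM ketoconazole as full inhibition.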

Assay [4] addresses Cytochrome P450 2D6 (Homo sapiens) (UniProt P10635). The assay is described as follows: qHTS Assay for Inhibitors and Substrates of Cytochrome P450 2D6 (AID 891). Further: nearly all actives have a fitted effect of over 60% in size. Further: potency means the concentration at half of the fitted maximal effect. The method, boiled down: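 Human CYP2D6 (5 nM) with 30 uM Luciferin-ME EGE (at Km) in 100 mM KPO4, compound preincubated 10 min, then NADPH regeneration system for 60 min at room temperature. Luciferin read by luminescence; normalized to 1.43 uM quinidine.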

Assay [5] in a line: qHTS Assay for Identification of Small Molecule Antagonists for NFkB Signaling Pathway (AID 895; active means well fitted inhibition curve with a large enough effect in the signal ratio, with a control signal flat, not every such curve was filed as active; the % refers to the signal ratio; further: potency means the concentration at half of the fitted maximal effect). The method, boiled down: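 NFkB-bla ME-180 cervical carcinoma cells with beta-lactamase reporter under NFkB response element; compounds added, then TNF alpha at 10 pM final (EC50), 5 h at 37 C. LiveBLAzer substrate 2 h, room temperature; emission 460/530 nm at 405 nm excitation.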

In assay [6] the target is Cytochrome P450 2C19 (Homo sapiens) (UniProt P33261). The assay is described as follows: qHTS Assay for Inhibitors and Substrates of Cytochrome P450 2C19 (AID 899). Further: nearly all actives have a fitted effect of over 60% in size. Further: potency means the concentration at half of the fitted maximal effect. The method, boiled down:
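In 50mM KPO4, the reaction held 5nM enzyme and KM-level (10uM) Luciferin-H EGE; it ran 60 min at 37C after NADPH regeneration and a 10 min compound preincubation. Luminescence values were scaled to 57uM ketoconazole as complete inhibition.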

Assay [7] deals with Cytochrome P450 2C9 (Homo sapiens) (UniProt P11712). The assay is described as follows: qHTS Assay for Inhibitors and Substrates of Cytochrome P450 2C9 (AID 883). Further: nearly all actives have a fitted effect of over 60% in size. The method, boiled down: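 CYP2C9 deoxyluciferin hydroxylation, 37C, 60 min with NADPH regeneration; 10nM enzyme, 100uM Luciferin-H (KM). Glo detection reagent stopped reaction; luminescence normalized to sulphaphenazole (57uM) full inhibition.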
Cytochrome P450 2C9 (Homo sapiens), sequence (P11712 whole entry, looked up): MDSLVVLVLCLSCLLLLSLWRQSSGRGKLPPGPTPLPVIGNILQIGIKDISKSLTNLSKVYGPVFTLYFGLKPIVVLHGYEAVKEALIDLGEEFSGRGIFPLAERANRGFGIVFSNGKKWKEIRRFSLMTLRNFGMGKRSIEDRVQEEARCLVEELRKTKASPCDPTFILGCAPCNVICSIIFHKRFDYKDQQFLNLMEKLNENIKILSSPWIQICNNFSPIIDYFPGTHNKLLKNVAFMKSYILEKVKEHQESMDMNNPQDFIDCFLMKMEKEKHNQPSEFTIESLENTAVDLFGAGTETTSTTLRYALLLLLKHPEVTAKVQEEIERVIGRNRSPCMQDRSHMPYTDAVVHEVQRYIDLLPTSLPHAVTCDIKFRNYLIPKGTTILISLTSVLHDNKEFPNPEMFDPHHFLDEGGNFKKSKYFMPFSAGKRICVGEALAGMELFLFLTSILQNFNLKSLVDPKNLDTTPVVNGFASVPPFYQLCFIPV

Guanine nucleotide-binding protein G(i) subunit alpha-1 (Homo sapiens), sequence (P63096 whole entry, looked up): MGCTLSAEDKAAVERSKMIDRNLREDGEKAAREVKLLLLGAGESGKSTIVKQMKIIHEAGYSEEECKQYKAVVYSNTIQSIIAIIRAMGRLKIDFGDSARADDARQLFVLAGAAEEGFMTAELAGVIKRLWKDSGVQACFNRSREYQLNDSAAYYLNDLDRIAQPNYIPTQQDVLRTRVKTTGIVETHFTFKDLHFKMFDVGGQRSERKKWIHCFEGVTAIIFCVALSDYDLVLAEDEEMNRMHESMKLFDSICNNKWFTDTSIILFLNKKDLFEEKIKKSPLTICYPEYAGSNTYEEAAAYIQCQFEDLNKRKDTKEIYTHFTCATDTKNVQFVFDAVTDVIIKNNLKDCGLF
Cytochrome P450 2D6 (Homo sapiens), sequence (P10635 whole entry, looked up): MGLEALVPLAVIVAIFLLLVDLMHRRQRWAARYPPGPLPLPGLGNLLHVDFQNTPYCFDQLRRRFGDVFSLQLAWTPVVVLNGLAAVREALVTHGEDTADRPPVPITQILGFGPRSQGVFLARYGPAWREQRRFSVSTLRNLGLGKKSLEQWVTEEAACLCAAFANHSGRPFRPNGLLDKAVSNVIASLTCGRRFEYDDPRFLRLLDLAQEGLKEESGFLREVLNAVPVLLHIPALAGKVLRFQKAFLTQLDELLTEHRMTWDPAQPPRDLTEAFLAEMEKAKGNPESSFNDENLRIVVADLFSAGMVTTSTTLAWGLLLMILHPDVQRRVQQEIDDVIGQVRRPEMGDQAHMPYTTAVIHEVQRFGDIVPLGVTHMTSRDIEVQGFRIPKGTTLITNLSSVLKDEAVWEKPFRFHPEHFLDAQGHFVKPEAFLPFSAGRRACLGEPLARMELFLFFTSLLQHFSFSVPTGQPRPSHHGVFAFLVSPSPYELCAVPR
Cytochrome P450 2C19 (Homo sapiens), sequence (P33261 whole entry, looked up): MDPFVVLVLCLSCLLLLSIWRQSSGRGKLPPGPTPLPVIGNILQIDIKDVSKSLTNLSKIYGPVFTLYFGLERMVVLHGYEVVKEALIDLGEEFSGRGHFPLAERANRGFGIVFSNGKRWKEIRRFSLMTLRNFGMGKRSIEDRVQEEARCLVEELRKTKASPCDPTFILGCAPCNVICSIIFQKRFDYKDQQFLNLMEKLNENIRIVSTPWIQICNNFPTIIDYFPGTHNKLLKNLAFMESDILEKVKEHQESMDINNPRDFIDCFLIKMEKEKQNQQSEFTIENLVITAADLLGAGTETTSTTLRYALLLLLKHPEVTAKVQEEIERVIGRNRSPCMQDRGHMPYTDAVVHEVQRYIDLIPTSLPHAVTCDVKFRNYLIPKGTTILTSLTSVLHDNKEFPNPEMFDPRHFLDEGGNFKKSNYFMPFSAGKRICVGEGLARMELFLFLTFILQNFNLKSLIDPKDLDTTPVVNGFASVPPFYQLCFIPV

With `N[C@@H](Cn1oc(=O)[nH]c1=O)C(=O)O`, the Potency entry in assay [1] is “inactive”. Besides, in assay [2], the compound was called inactive. As for `CP(=O)(O)C1=CCNCC1`, the Potency result in assay [1] was “inactive”. The outcome in assay [2] was inactive. In the case of `O=S1(=O)N(CCN2CC=C(c3c[nH]c4cc(F)ccc34)CC2)c2cccc3c2N1CCC3`, the Potency entry in assay [1] and in assay [5] was “inactive” each time. Also, the Potency is 5.01 µM (active) in assay [3], 0.199 µM (active) in assay [4] and 6.31 µM (active) in assay [6]. Moreover, the call in assay [2] was inactive. As to `CN1CCC(c2c[nH]c3ccc(O)cc23)CC1`, the Potency result in assay [1] was “inactive”. The outcome in assay [2] was inactive. For `c1ccc2cc(CC3=NCCN3)ccc2c1`, the Potency result in assay [1] is “inactive”.

For `CN1C2CCC1CC(OC(c1ccccc1)c1ccccc1N)C2` (stereo not given), the Potency entry in assay [3] is “inactive”. Consider `COc1ccc2c(c1)c(CCN1CCOCC1)c(C)n2C(=O)c1cccc(Cl)c1Cl`, for which the Potency in assay [3] was 3.16 µM (active). In addition, the result in assay [2] was inactive. With `CC(C)NP(=O)(NC(C)C)OP(=O)(NC(C)C)NC(C)C`, the Potency result in assay [1] and in assay [5] was “inactive” each time. Take `NCCc1ccc(S(=O)(=O)F)cc1`: the Potency result in assay [1] and in assay [5] was “inactive” throughout. As to `Cc1cc(C)cc(C(=O)OC2C[C@H]3CC[C@@H](C2)N3C)c1` (stereo not given in full), in assay [4], the Potency is 0.251 µM (active). On to `O=[N+]([O-])c1ccc2nc(N3CCNCC3)ccc2c1`, for which the Potency result in assay [1] and in assay [6] was “inactive” throughout. Also, the result in assay [2] was inactive. On to `CCC(=O)O[C@@](Cc1ccccc1)(c1ccccc1)[C@@H](C)CN(C)C`, for which the Potency in assay [3] was 5.01 µM (active); in assay [4], 7.94 µM (active). For the same compound, the compound was called inactive in assay [2].

Turning to `NCCc1c[nH]c2ccc(C(N)=O)cc12`, the Potency entry in assay [1] and in assay [5] was “inactive” throughout. As for `O=P(O)(O)C(Cl)(Cl)P(=O)(O)O`, the Potency result in assay [1], in assay [5] and in assay [6] was “inactive” each time. For the compound `CC1OC1P(=O)(O)O` (stereo not given), the Potency result in assay [3] was “inactive”. On to `[N-]=[N+]=CC(=O)OCC(N)C(=O)O` (stereo not given), for which the Potency entry in assay [3] was “inactive”.

Take `CCC1(C)CC(=O)NC(=O)C1`: the Potency entry in assay [6] was “inactive”. With `C[N+](C)(C)CCOC(=O)CBr`, the Potency result in assay [1] and in assay [5] was “inactive” each time. Regarding `C=CCC1(C(C)CCC)C(=O)N=C(S)NC1=O` (stereo not given), the Potency in assay [3] is 12.6 µM (active). Also, the call in assay [2] was inactive. For `CNC(=O)OCC[N+](C)(C)C`, the Potency result in assay [1] and in assay [4] was “inactive” in each case. With `C[N+](C)(C)CC#CCN1CCCC1=O`, the Potency entry in assay [1] was “inactive”. Moreover, the Potency in assay [4] was 3.98 µM (active). Regarding `CC(N)Cc1ccc(O)cc1` (stereo not given), the Potency entry in assay [3] is “inactive”. Consider `O=c1ccc2[nH]cc(C3=CCNCC3)c2[nH]1`, for which the Potency was 2.51 µM (active) in assay [4] and 0.126 µM (active) in assay [6]. For the compound `Clc1cc(I)cc(Cl)c1NC1=NCCN1`, the Potency result in assay [1] and in assay [5] was “inactive” in each case. In addition, the Potency in assay [4] is 3.98 µM (active). For the compound `O=C1C=C2C=C[C@@H]3C[C@@]2(O1)[C@H]1CCCCN31`, in assay [3], the Potency result is “inactive”. On to `N#CCCN`, for which the Potency entry in assay [1] and in assay [5] was “inactive” in each case.

On to `CN(N=O)c1ccc(O)c(O)c1`, for which the Potency entry in assay [7], in assay [3], in assay [4] and in assay [6] was “inactive” in each case. Turning to `NC(Cc1ccc(N(CCCl)CCCl)cc1)C(=O)O` (stereo not given), in assay [2], the outcome was inactive. As for `CCCN(CCC)[C@@H]1CCc2cccc(O)c2C1`, the Potency entry in assay [1] is “inactive”. Also, in assay [4], the Potency is 3.16 µM (active) and 794 nM (active). Take `O=C(O)c1cc[c]([Hg][Cl])cc1`: the Potency in assay [1] is 25.1 µM (active). The Potency entry in assay [5] was “inactive”.

For the compound `CCCN(CCC)[C@H]1CCc2c(F)ccc(O)c2C1`, the Potency entry in assay [1] is “inactive”. In addition, in assay [4], the Potency is 631 nM (active) and 1.58 µM (active). For the compound `C=CCN1CC[C@]23c4c5ccc(O)c4O[C@H]2/C(=N/NC(=O)c2ccccc2)CC[C@@]3(O)[C@H]1C5`, in assay [2], the compound was called inactive. In the case of `Clc1ccc(N2C[C@H]3CC[C@@H](C2)N3)nn1`, the Potency result in assay [1] and in assay [5] was “inactive” throughout.

As to `COc1ccc(OC)c(C(O)C(C)N)c1` (stereo not given), the Potency entry in assay [3] was “inactive”. Turning to `Clc1ccc(Cl)cc1`, in assay [3], the Potency entry is “inactive”. Regarding `C[C@@H](CO)NC(=O)[C@@H]1C=C2c3cccc4[nH]cc(c34)C[C@H]2N(C)C1`, the compound was classed as inactive in assay [2]. Consider `OCc1cnc[nH]1`, for which the Potency result in assay [1] and in assay [5] was “inactive” throughout. For `COc1ccc2[nH]c3c(c2c1)CCNC3`, the Potency result in assay [1] is “inactive”. The Potency in assay [5] is 5.01 µM (active). Consider `C[C@@H]1[C@@H]2Cc3ccc(O)cc3[C@@]1(C)CCN2CC1CC1`, for which the Potency result in assay [1] and in assay [5] was “inactive” throughout.
